# According to PubChem BioAssay (NCI):
# Compounds without any hit were thinned out: in the full panel of roughly 79,000, 15% have a hit. Values without a mark were called inactive. Calls of active or inactive are those of the source. Cut-off read from the data, not from the text of the source: active = growth inhibition above about 70%; inactive = the rest. Where a SMILES comes first, the peptide text is derived from it. [ ]: non-standard residue; d: D form. The star is where a group is joined. ξ: configuration not given here. dThr(3ξ) = CC(O)[C@@H](N)C(=O)O; dNMeL = CN[C@H](CC(C)C)C(=O)O; Cbz = O=C(OCc1ccccc1)*; OBn = c1ccc(CO*)cc1; ξLac = CC(O)C(=O)O
# How the values were obtained:
# [1] = NCI Yeast Anticancer Drug Screen. Data for the rad50 strain (AID 155);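 note: 0% = growth of vehicle-only cultures of the same strain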; conditions: S. cerevisiae rad50 strain growth inhibition; at 50.0 µM; active compounds read high
# How it was run: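 Vehicle-treated cultures provide the reference for the growth inhibition reported for compound-exposed, repair-deficient yeast.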
# [2] = NCI Yeast Anticancer Drug Screen. Data for the mec2-1 strain (AID 157); conditions: S. cerevisiae mec2-1 strain, at 50.0 µM, active compounds read high
# How it was run: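 Readout is yeast growth inhibition, normalised to vehicle-treated controls, in the mec2-1 strain exposed to compound.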
# [3] = NCI Yeast Anticancer Drug Screen. Data for the sgs1 mgt1 strain (AID 161);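 note: 0% = growth of cultures given vehicle only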; conditions: S. cerevisiae sgs1 mgt1 strain, at 50.0 µM, active compounds read high
# How it was run: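 Percent growth inhibition was derived by comparing compound-exposed mutant yeast with vehicle-exposed cultures. The strain carries alterations in DNA damage repair.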
# [4] = NCI Yeast Anticancer Drug Screen. Data for the cln2 rad14 strain (AID 165);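 note: 0% = growth equal to vehicle treated cultures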; conditions: S. cerevisiae cln2 rad14 strain, at 50.0 µM, active compounds read high
# How it was run: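 Relative to vehicle controls, growth inhibition of compound-treated cln2 rad14 yeast was recorded.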
# [5] = NCI Yeast Anticancer Drug Screen. Data for the bub3 strain (AID 167); conditions: S. cerevisiae bub3 mutant strain, at 50.0 µM, active compounds read high
# How it was run: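 Mutant yeast screening strain plus compound; vehicle-treated cultures serve as the 0% inhibition reference.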
# [6] = NCI Yeast Anticancer Drug Screen. Data for the mlh1 rad18 strain (AID 175); conditions: S. cerevisiae mlh1 rad18 strain growth inhibition; at 50.0 µM; active compounds read high
# How it was run: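 Test agents were incubated with a yeast strain of defined genotype (DNA damage repair defect). Inhibition of growth was derived by comparison with vehicle-exposed cultures.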
SMILES,growth inhibition [1],growth inhibition [2],growth inhibition [3],growth inhibition [4],growth inhibition [5],growth inhibition [6]
CSC(=S)N/N=C(\c1ccccc1)c1ccccn1,0.3%,13.2%,0.85%,10.4%,21.2%,5.75%
COc1cc(NCCC(=O)O)c2ncccc2c1,-25.1%,-19.2%,-41.9%,-18.8%,-24.2%,0.7%
O=C(Nc1ccccc1Cl)Oc1ccc(Cl)cc1Cc1ccccc1,99.7% (active),99.7% (active),99.7% (active),99.7% (active),99.7% (active),99.7% (active)
O=C(N=C1SCCS1)Nc1cccc(Cl)c1,87% (active),5.7%,44%,11.3%,11.4%,37.2%
CCCCC/C(C)=C\CBr,-7.65%,-2.65%,-7.1%,-22.9%,-10.6%,-3%
CCOC(=O)NC(C)(C)CC(C)(C)C,-0.6%,-17.6%,-4.7%,11.9%,-18.6%,17.4%
BrC1=CCC23CC=C(Br)[C@H]4CC2(COC3)C[C@@H]1O4 (stereo partly specified),25.2%,-0.55%,0.6%,-0.05%,-19.4%,-9.75%
Nc1cccc(N=[N+]([O-])c2cccc(N)c2)c1,18.9%,8.05%,-10.5%,-22.1%,12.2%,27.6%
CC(=O)OC(C)[C@@H](NC(=O)[C@@H](CC(C)C)N(C)C(=O)[C@@H]1CCCN1C(=O)C(C)O)C(=O)OCc1ccccc1 (stereo partly specified) (H-[ξLac]P[dNMeL][dThr(3ξ)](Ac)-OBn),8.75%,24.4%,-16.8%,8.2%,-30.4%,-37.3%
COc1ccc2nccc(/C=C/CC3CCN(C(C)=O)CC3)c2c1,31.8%,29.4%,88.2% (active),45.6%,31.6%,74.8% (active)
O=[N+]([O-])c1ccc(Nc2ccccc2)nc1,-22.7%,-35.5%,7.35%,2.7%,-5.5%,-5.05%
Cn1c(=O)[nH]nc(Br)c1=O,2.55%,-9.7%,-9%,-4.75%,-4.6%,-24.9%
CCc1ccc(/C=C/C(=O)C(C)CN(C)C)cc1 (stereo unspecified),-4.9%,26.1%,-2.3%,22.1%,13.9%,9.85%
Nc1nc(N)c2nc3c(nc2n1)CCCCCC3,4.25%,-4%,4.25%,-19.4%,-3.2%,2.55%
CCOc1ccc(OCC)c(NC(C)=O)c1,-1.95%,4.05%,3.95%,5.5%,13.8%,-3.6%
O=C(Cc1ccccc1)N(Cc1ccccc1)Cc1ccccc1,96.8% (active),98.7% (active),98.8% (active),91.9% (active),92.4% (active),97.9% (active)
CCOC(=O)c1cnc2ccccc2c1OCC,-5.45%,-12.2%,-6.5%,-43.9%,2.55%,0.55%
CC(C)c1cccc(C(C)C)c1NC(=O)OC1CCCCC1C (stereo unspecified),-21.1%,-17.6%,7%,-1.95%,-4.65%,-6.4%
CC(C)CC(NC(=O)C(CO)NC(=O)OCc1ccccc1)C(=O)NC(Cc1ccc(O)cc1)C(N)=O (stereo not drawn) (Cbz-Ser-Leu-Tyr-NH2; configuration not given here),47.5%,-8.05%,27.6%,4.9%,3.95%,13.7%
Nc1ncnc(N)c1NC(=O)c1ccc(SCc2ccccc2)cc1,-7.15%,20.9%,27.5%,-21.2%,22.5%,22.2%
NCCSC(O)(C(F)(F)F)C(F)(F)F,19.6%,8.85%,3.05%,-15.2%,1.2%,23%

SMILES,growth inhibition [1],growth inhibition [2],growth inhibition [3],growth inhibition [4],growth inhibition [5],growth inhibition [6]
OC(c1cc2ccccc2c2ccccc12)C1CCCCN1 (stereo unspecified),21.9%,16.9%,43.8%,13.2%,20%,36.2%
NCC(=O)N1CCCC1C(=O)O (stereo unspecified),-9.8%,-6.3%,-0.7%,-24.4%,0.05%,-6.2%
C/C=C/c1ccc2oc(-c3ccc(OC4OC(C)C(O)C(O)C4O)cc3)c(C)c2c1 (stereo unspecified),98.9% (active),99% (active),99.2% (active),98.7% (active),98.5% (active),51.9%
CCC/C(=N/NC(N)=O)C1=CCCCC1,0.45%,-5.45%,-2.6%,-28.4%,-18.9%,3.4%
CCOC(=O)c1cc(-c2ccccc2)nc2nc(N)ccc12,15.2%,-3.15%,5.65%,9.05%,13.2%,15.2%
COC(=O)C1(Cc2ccccc2)Cc2cc3c(cc2C1=O)CCC3 (stereo unspecified),20.9%,3.75%,8.5%,2.2%,34.8%,-7.65%
Cc1ccc(S(=O)(=O)NNC(=O)c2cc(C(=O)NNS(=O)(=O)c3ccc(C)cc3)c(C)nc2C)cc1,-1.95%,5.3%,6.9%,21.8%,8.3%,-7.8%
Cc1cc(Cl)cc(CN(C)Cc2c(C)[nH]c(=O)[nH]c2=O)c1O,-31.4%,-17.1%,-17.2%,2.65%,-0.5%,-8.9%
CCNC(=O)OCCN(CCOC(=O)NCC)CCc1cccc(OC)c1OC,6.1%,6.65%,-7.3%,1.95%,-3.5%,20.6%
C=C(C#N)C1OCC2OC(C)(C)OC21 (stereo unspecified),3.7%,-4%,-0.35%,12.3%,-4.8%,-25.9%
CC/C=C(\C)C1(CC)C(=O)NC(=O)N=C1N (stereo unspecified),-1.35%,3.55%,5.9%,4.55%,-2%,-11.9%
O=C(O)Cc1ccc(-c2ccccc2)[nH]1,3.35%,-14.7%,3.25%,-25.8%,-17.1%,-12%
Cc1ncn(-c2ccccc2)c(=O)c1N=Cc1ccccc1,-13.7%,-17.1%,-32.2%,-8.85%,-19.7%,-10.3%
O=C(Nc1ccccc1Cl)c1ccc(F)cc1,-2.25%,-12.2%,15%,7.4%,-21.4%,-3.85%
Cc1ccc2c(c1)Cc1cc(C)ccc1-2,25.1%,12.4%,14.4%,7.65%,31.2%,19.4%
O=C(O)CCC(=O)OCc1ccccc1,3.15%,22.6%,-22.1%,-16.6%,-11.2%,0.8%
Cc1cccc(Cl)c1NC(=O)COc1ccc(Cl)cc1,5.75%,5.75%,38.2%,1.65%,30.9%,26.2%
COC1=C(C(=O)OC(C)(C)C)[C@]2(C)C(C(=O)OC(C)(C)C)C(OC)=C(C(=O)OC(C)(C)C)[C@]2(C)C1C(=O)OC(C)(C)C (stereo partly specified),30.6%,15.4%,22.8%,17.6%,-3.25%,29.9%
CC(C)CCC[C@@H](C)[C@H]1CC[C@H]2[C@@H]3CC[C@H]4C[C@@H](CCC=C(c5cc(Cl)c(O)c(C(=O)O)c5)c5cc(Cl)c(O)c(C(=O)O)c5)CC[C@]4(C)[C@H]3CC[C@]12C,15.3%,8.35%,11.4%,-4.2%,24.5%,-1.75%
CCOC(=O)CCC1(CCC(=O)OCC)c2ccccc2-c2ccccc21,3.65%,9%,-1.85%,-7.15%,-3.75%,13%
